Records with an inconclusive call do not appear. Active and inactive are the calls of the source. Unless noted, calls come from the whole dose curve; as a rule, active = well fitted curve in the direction sought with a large enough effect; inconclusive = small, poorly fitted or top-dose-only effect, or another doubt; inactive = no such curve, though single readings can be large; an effect the other way counts as inactive or inconclusive.
Legend:
[1] = qHTS assay for measurement of the activity of small molecule inhibitors on Zika virus induced Caspase-3 activity in human astrocytoma cells (AID 1224859)
Procedure, shortened: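 Luminescence read-out (Caspase-Glo 3/7, 30 min RT) of caspase activity in SNB-19 cells infected 6 h with ZIKV, 2 FFU/cell, after 1 h compound pretreatment; % inhibition from induction normalised to uninfected (0%) and infected (100%) wells.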

[2] = Natriuretic polypeptide receptor (hNpr1) antagonism - Pilot counterscreen GloSensor control cell line (AID 1347045; calls by dose curve; note: series mostly up to about 38 µM)
Procedure, shortened: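 The SNP-driven cGMP luminescence signal (50 uM, 20 min, room temperature) was measured in GloSensor HEK293 control cells. Compounds were tested as a LOPAC titration series and preincubated for 30-50 min.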

[3] = biological target: Atrial natriuretic peptide receptor 1 (Homo sapiens) (UniProt P16066); assay: Natriuretic polypeptide receptor (hNpr1) antagonism - Pilot screen (AID 1347049; calls by dose curve;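 note: agonist-evoked cGMP luminescence read 20 min after hNppA addition; series mostly up to about 58 µM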)
Chain of Atrial natriuretic peptide receptor 1 (Homo sapiens) (P16066 whole entry, looked up): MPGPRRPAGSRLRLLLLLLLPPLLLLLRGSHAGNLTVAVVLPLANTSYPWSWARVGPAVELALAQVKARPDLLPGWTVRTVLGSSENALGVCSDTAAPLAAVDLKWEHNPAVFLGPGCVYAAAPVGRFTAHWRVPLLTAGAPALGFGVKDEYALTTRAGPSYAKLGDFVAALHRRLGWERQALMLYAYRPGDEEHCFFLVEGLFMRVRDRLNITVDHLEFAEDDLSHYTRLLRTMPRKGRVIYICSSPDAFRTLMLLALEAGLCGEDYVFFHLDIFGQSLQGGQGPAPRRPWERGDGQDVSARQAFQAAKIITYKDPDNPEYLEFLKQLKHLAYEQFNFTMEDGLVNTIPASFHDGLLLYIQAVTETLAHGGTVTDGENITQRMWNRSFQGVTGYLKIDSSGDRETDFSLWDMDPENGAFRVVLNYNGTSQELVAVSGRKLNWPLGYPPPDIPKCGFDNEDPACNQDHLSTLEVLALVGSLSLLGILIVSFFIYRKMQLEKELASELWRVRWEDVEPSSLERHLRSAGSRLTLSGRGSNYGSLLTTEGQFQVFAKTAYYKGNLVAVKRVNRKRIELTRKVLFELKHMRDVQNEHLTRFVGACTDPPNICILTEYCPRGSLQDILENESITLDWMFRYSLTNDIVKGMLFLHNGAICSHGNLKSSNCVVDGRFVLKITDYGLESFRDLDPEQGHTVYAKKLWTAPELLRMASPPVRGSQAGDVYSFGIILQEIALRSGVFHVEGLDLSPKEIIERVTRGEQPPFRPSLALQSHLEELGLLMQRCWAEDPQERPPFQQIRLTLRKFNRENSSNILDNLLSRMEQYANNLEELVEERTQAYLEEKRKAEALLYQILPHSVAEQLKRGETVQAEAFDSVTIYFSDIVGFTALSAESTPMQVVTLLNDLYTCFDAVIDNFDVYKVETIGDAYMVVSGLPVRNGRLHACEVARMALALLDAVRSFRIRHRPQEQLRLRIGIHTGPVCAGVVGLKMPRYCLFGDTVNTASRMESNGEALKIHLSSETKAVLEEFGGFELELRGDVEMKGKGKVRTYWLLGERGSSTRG
Procedure, shortened: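 cGMP-sensor HEK293/hNpr1 cells, 1500/well, plated overnight at 37C. 2% GloSensor reagent, 2 h RT. Compound (23 nL pin transfer) 30 min RT, baseline luminescence pre-read. 0.1 nM hNppA, 20 min RT, post-read.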

[4] = biological target: Atrial natriuretic peptide receptor 2 (Homo sapiens) (UniProt P20594); assay: Natriuretic polypeptide receptor (hNpr2) antagonism - Pilot subtype selectivity assay (AID 1347050; calls by dose curve)
Chain of Atrial natriuretic peptide receptor 2 (Homo sapiens) (P20594 whole entry, looked up): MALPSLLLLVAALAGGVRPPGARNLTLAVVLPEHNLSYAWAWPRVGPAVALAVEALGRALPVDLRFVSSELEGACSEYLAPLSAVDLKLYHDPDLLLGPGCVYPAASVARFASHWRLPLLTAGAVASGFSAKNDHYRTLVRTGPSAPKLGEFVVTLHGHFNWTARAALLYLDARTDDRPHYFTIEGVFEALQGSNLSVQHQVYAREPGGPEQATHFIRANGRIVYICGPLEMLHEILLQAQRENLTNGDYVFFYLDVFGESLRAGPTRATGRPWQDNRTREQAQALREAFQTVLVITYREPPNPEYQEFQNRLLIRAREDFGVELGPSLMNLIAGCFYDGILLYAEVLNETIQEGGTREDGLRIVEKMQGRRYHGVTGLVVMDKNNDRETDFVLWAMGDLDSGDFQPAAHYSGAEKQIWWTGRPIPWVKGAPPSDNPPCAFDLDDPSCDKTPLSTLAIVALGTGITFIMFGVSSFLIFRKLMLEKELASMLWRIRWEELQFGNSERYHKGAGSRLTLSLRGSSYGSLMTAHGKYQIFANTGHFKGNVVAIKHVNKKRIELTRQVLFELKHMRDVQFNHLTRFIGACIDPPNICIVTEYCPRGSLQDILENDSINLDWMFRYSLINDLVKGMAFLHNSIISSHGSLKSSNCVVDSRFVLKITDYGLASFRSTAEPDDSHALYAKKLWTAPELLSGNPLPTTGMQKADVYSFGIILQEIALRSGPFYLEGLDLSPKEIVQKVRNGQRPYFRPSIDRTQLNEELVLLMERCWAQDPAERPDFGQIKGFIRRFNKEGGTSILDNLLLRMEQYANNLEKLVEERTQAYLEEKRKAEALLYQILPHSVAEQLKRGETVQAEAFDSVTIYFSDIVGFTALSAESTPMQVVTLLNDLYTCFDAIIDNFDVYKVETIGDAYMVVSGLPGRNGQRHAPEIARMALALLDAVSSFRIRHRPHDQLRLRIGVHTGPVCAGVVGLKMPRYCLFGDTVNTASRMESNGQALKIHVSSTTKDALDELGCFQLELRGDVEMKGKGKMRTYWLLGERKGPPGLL
Procedure, shortened: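 Luminescence from a genetically encoded cGMP luciferase biosensor in hNpr2-expressing HEK293 cells is read before and 20 min after adding 1 nM hNppC. Test compounds, in interplate 1:5 titrations, are added 30-50 min ahead of the agonist.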

[5] = biological target: Tyrosine-protein phosphatase non-receptor type substrate 1 (Homo sapiens) + Leukocyte surface antigen CD47 (Homo sapiens) (UniProt P78324+Q08722); assay: CD47-SIRPalpha protein protein interaction - LANCE assay qHTS validation (AID 1347057; active = well fitted curve in the direction sought with a large enough effect in the signal ratio, with a control signal flat, not every such curve was filed as active; the % refers to the signal ratio; note: potency is the fitted concentration of half-maximal effect)
Chain of Tyrosine-protein phosphatase non-receptor type substrate 1 (Homo sapiens) + Leukocyte surface antigen CD47 (Homo sapiens) (P78324 whole entry, looked up, the tested form may be a part): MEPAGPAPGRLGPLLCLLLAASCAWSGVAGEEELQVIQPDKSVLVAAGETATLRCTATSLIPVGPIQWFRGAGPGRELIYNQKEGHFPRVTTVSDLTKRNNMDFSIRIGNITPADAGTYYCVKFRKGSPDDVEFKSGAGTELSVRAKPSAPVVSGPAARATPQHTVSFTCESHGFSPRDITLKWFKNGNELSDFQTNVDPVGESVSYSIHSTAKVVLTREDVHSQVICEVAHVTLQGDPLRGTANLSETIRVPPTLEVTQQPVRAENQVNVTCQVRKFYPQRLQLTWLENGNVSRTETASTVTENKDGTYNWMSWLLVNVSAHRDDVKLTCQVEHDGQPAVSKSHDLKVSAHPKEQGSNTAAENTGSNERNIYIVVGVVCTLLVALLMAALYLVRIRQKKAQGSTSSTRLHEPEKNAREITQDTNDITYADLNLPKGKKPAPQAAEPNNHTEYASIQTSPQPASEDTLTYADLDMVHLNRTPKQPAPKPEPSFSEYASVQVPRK
Chain of Tyrosine-protein phosphatase non-receptor type substrate 1 (Homo sapiens) + Leukocyte surface antigen CD47 (Homo sapiens) (Q08722 whole entry, looked up, the tested form may be a part): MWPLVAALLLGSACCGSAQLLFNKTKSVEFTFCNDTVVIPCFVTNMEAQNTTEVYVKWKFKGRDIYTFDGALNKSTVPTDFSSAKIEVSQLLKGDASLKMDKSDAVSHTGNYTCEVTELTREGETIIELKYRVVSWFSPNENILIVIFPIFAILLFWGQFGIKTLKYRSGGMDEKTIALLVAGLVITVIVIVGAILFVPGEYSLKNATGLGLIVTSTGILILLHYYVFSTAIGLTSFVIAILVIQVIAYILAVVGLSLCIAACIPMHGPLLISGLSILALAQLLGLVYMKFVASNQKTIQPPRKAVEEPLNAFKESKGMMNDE
Procedure, shortened: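 Inhibition of soluble CD47/SIRPalpha ectodomain association by titrated compounds, measured as 665/615 nm time-resolved FRET ratio after sequential 30 min room-temperature incubations.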

[6] = NS1 protein of Zika virus - qHTS assay to identify small molecule inhibitors in human HEK 293 cells (AID 1347053); note: series mostly up to about 46 µM; nearly all actives have a fitted effect of over 55% in size
Procedure, shortened: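 In this cell-based screen, HEK 293 cultures received compound for one hour before Zika MR766 at MOI = 0.5. NS1 was quantified 24 hours later by TR-FRET, normalized to virus-free wells and infected wells.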

[7] = qHTS assay to identify small molecule inhibitors of chordoma cells - UCH-1 (AID 1259355); note: nearly all actives have a fitted effect of over 55% in size; note: potency is the fitted concentration of half-maximal effect; series mostly up to about 46 µM
Procedure, shortened: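 Screening used approved and investigational drugs in 15-point titration against 800 seeded cells per well. A fixed combination of auranofin with camptothecin, doxorubicin, rubitecan and topotecan followed compound addition, and growth was scored by CellTiter-Glo after 48hr.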

[8] = qHTS assay to identify small molecule inhibitors of chordoma cells - UCH-2 (AID 1259356); note: series mostly up to about 46 µM
[9] = P-glycoprotein substrates identified in KB-8-5-11 adenocarcinoma cell line, qHTS therapeutic library screen (AID 1346987); note: series mostly up to about 44 µM; nearly all actives have a fitted effect of over 65% in size
Procedure, shortened: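 Human cervical adenocarcinoma KB-8-5-11 cells, selected in colchicine to over-express P-gp and assayed without it, were exposed for 72 h to titrated compounds. An ATP-based luminescent viability signal gave AC50.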

Measured: Potency

NNC(=O)c1ccc(O)cc1
inactive: [1] | [2] | [3] | [4] | [5]

CCCC[N+]1(C)C2CC(OC(=O)[C@H](CO)c3ccccc3)CC1C1OC12 (some centres not stated)
not listed: [7] | [8] | [9]
inactive: all other assays above

C[N+]1(C)CCOC(O)(c2ccc(-c3ccc(C4(O)C[N+](C)(C)CCO4)cc3)cc2)C1 (configuration not stated)
not listed: [7] | [8] | [9]
inactive: all other assays above

N[C@@]1(C(=O)O)CC[C@@H](C(=O)O)C1
inactive: [1] | [2] | [4] | [6] | [5]

CN1C2CCC1CC(OC(c1ccccc1)c1ccccc1N)C2 (configuration not stated)
inactive: [1] | [2] | [3] | [6] | [5]

C[N+](C)(C)CCOC(=O)CBr
not listed: [7] | [8] | [9]
inactive: all other assays above

CC(N)Cc1c[nH]c2ccc(OCc3cccs3)cc12 (configuration not stated)
not listed: [7] | [8] | [9]
inactive: all other assays above

Clc1ccc(N2CC3CCC(C2)N3)nn1
not listed: [7] | [8] | [9]
inactive: all other assays above

COc1ccc2[nH]cc(CCN)c2c1
not listed: [7] | [8] | [9]
inactive: all other assays above

COc1cc(CC(C)N)c(OC)cc1I (configuration not stated)
inactive: [1] | [2] | [4]

N=C(N)c1ccc(CS(=O)(=O)F)cc1
not listed: [7] | [8] | [9]
inactive: all other assays above

CCS(=O)(=O)Nc1cccc(C(=C2CCCCC2)c2cnc[nH]2)c1
inactive: [1] | [2] | [4] | [6] | [5]

C[C@@H]1O[C@@H](O[C@H]2C[C@@H](O)[C@]3(CO)[C@@H]4C(CC[C@]3(O)C2)[C@@]2(O)CC[C@H]([C@@H]3COC(=O)C3)[C@@]2(C)C[C@H]4O)[C@H](O)[C@H](O)[C@H]1O (some centres not stated)
inactive: [1] | [2] | [3] | [4] | [5]

Clc1ccc(C(Cn2ccnc2)OCc2csc3c(Cl)cccc23)c(Cl)c1 (configuration not stated)
inactive: [7] | [8]

CCCC(=O)OC(C(Cl)(Cl)Cl)P(=O)(OC)OC (configuration not stated)
inactive: [7] | [8]

COC(=O)N1CCN(C(=O)Cc2ccc(Cl)c(Cl)c2)C(CN2CCCC2)C1 (configuration not stated)
inactive: [1] | [3] | [4] | [6] | [5]

C[C@]12C=CC(=O)C=C1CC[C@@H]1[C@@H]2CC[C@]2(C)OC(=O)CC[C@@H]12
inactive: [7] | [8]

CCN(CC)CCO[C@H]1CC[C@@]2(C)C(=CC[C@@H]3[C@@H]2CC[C@]2(C)C(=O)CC[C@@H]32)C1
inactive: [7] | [8]

C[C@]12Cc3cn4c(nc3C=C1CCC1C2CC[C@@]2(C)[C@H]1CC[C@@]2(O)C#N)nc1ccccc14 (some centres not stated)
inactive: [1] | [6] | [5]

CCC(C)(S(=O)(=O)CC)S(=O)(=O)CC
inactive: [7] | [8]

[N-]=[N+]=CC(=O)OCC(N)C(=O)O (configuration not stated)
inactive: [7]

CCCC(C)(COC(N)=O)COC(=O)NC1CC1 (configuration not stated)
inactive: [7] | [8]

CNC(=O)Oc1ccccc1C(=O)Nc1ccccc1
inactive: [7] | [8]

CCCN1CCCC2Cc3[nH]ncc3CC21 (configuration not stated)
inactive: [7]

O=C1C2CC=CCC2C(=O)N1SC(Cl)(Cl)Cl (configuration not stated)
active: [7] 12.6 µM

O=c1c2ccccc2[se]n1-c1ccccc1
inactive: [7] | [8]

C[N+]1(C)CCCCC1COC(=O)C(O)(c1ccccc1)c1ccccc1 (configuration not stated)
inactive: [7] | [8]

Cc1o[nH]c(=O)c1CC(N)C(=O)O (configuration not stated)
inactive: [1] | [3] | [4] | [6] | [5]

S=C(S)N1CCNCC1
inactive: [7] | [8]

CC(=O)c1c(O)c(C)c(O)c(Cc2c(O)c3c(c(C(=O)/C=C/c4ccccc4)c2O)OC(C)(C)C=C3)c1O
inactive: [1] | [3] | [5]

CCCN1CCc2cc(O)cc3c2[C@H]1Cc1ccc(O)c(O)c1-3
inactive: [1] | [3] | [4] | [6]

Oc1ccc2c3c1O[C@H]1c4[nH]c5ccccc5c4C[C@@]4(O)C(C2)N(CC2CC2)CCC314 (some centres not stated)
inactive: [1] | [3] | [4] | [6] | [5]

CCCCCl
inactive: [7]

Clc1ccc(C2(Cn3cncn3)OCCO2)c(Cl)c1
inactive: [7] | [8]

O=C1C=CC(=O)C=C1
inactive: [1] | [3] | [4] | [6] | [5]

O=C1C[C@@H]2OCC=C3CN4CC[C@]56c7ccccc7N1[C@H]5[C@H]2[C@H]3C[C@H]46 (tested in a mixture with another compound)
inactive: [7] | [8]

Cc1cccc(C(C)c2cnc[nH]2)c1C (configuration not stated)
inactive: [7] | [8]

CN(C(=O)Cc1ccc(Cl)c(Cl)c1)C(CN1CCCC1)c1cccc(OCC(=O)O)c1 (configuration not stated)
inactive: [1] | [3] | [4] | [6] | [5]

CN(N=O)c1ccc(O)c(O)c1
inactive: [1] | [3] | [4] | [6]
active: [5] 18.5 µM

CC1(C(=O)O)C2CCC(O2)C1(C)C(=O)O (configuration not stated)
inactive: [1] | [3] | [4] | [5]

COc1ccc2c(c1OC)C(=O)OC2C1c2cc3c(cc2CCN1C)OCO3 (configuration not stated)
inactive: [7]

C=CCN1CCC23c4c5ccc(O)c4O[C@H]2C(=O)CC[C@@]3(O)C1C5 (some centres not stated)
inactive: [1] | [3] | [4] | [6] | [5]

CO[C@H]1CC=C2CCN3CCC4=C(CC(=O)OC4)[C@]23C1
inactive: [1] | [3] | [4] | [6] | [5]

CC[C@H](C)[C@H]1O[C@]2(C=C[C@@H]1C)C[C@@H]1C[C@@H](C/C=C(\C)[C@@H](O[C@H]3C[C@H](OC)[C@@H](O[C@H]4C[C@H](OC)[C@@H](O)[C@H](C)O4)[C@H](C)O3)[C@@H](C)/C=C/C=C3\CO[C@@H]4[C@H](O)C(C)=C[C@@H](C(=O)O1)[C@]34O)O2
inactive: [7] | [8]

N[C@@H](Cn1oc(=O)[nH]c1=O)C(=O)O
inactive: [1] | [3] | [4] | [6] | [5]

Nc1ccc(CCN2CCN(c3cccc(C(F)(F)F)c3)CC2)cc1
inactive: [1] | [3] | [4] | [6] | [5]

CC(C)(O)C1C2OC(=O)C1C1(O)CC3OC34C(=O)OC2C14C (configuration not stated)
inactive: [7]

O=[N+]([O-])c1ccc(F)c([N+](=O)[O-])c1
inactive: [7] | [8]

Oc1ccc2c3c1O[C@H]1c4oc5ccccc5c4C[C@@]4(O)C(C2)N(CC2CC2)CCC314 (some centres not stated)
inactive: [1] | [3] | [4] | [5]

NC(=O)COc1c(F)cc(SCCNS(=O)(=O)c2ccccc2)cc1F
inactive: [1] | [3] | [4] | [6] | [5]

Cn1sc(Cl)cc1=O
inactive: [7] | [8] | [9]

O=C(NCNC(=O)NC1C(=O)NC(=O)N1CO)NC1C(=O)NC(=O)N1CO (configuration not stated)
inactive: [7] | [8] | [9]

CN1[C@H]2CC[C@@H]1[C@@H](C(=O)O)[C@@H](OC(=O)c1ccccc1)C2
inactive: [7] | [8]

CCC1(c2ccccc2)C(=O)NC(=O)N(C(=O)c2ccccc2)C1=O (configuration not stated)
inactive: [7] | [8]

CCON=O
inactive: [7] | [8] | [9]

CC(=O)[C@H]1CC[C@H]2[C@@H]3CC[C@@H]4C[C@H](O)CC[C@]4(C)[C@H]3CC[C@]12C
inactive: [7] | [8]

C[C@]12CCC(=O)C=C1C=C[C@@H]1[C@@H]2CC[C@@]2(C)[C@H]1CC[C@@]2(O)CCC(=O)O
inactive: [7] | [8] | [9]

CCOC(=O)c1ccccc1C(=O)OCC
inactive: [7] | [8] | [9]

C[C@H]1CCC[C@H](O)CCCCCc2cc(O)cc(O)c2C(=O)O1
inactive: [7] | [8]
